# The whole screen tested about 69,000 compounds, of which about 8,600 (12%) showed an effect of 50% or more. The list comes from a sample in which strong results are over-represented; it also holds similar structures and randomly drawn compounds.
# Tested on: Plasmodium berghei
# Assay: Screen against P. berghei liver stage (PbLuc), transformed with Luciferase, at 10uM
# Format: functional, HepG2
# Settings: tested at 10 uM
row,Compound,INHIBITION [%]
1,COc1cc(N2CCC3(CC2)CC(N2CCOCC2)C3)ncn1,0.112
2,O=C(CC1CCCC1)N1C[C@H](OCc2ccncc2)[C@H]2OCCC[C@H]21,-32
3,CCc1noc(CN2CCCN(C(C)=O)CC2)n1,25.6
4,CCc1nnc(Nc2cccc(C3CCN(C(C)=O)CC3)n2)s1,-28.6
5,CN(C)Cc1cc(C2CCN(C(=O)C3CCCNC3)CC2)nn1C (stereo unspecified),27.2
6,O=C(Cc1csc(-c2ccco2)n1)N1CCN(c2nccs2)CC1,-21.7
7,CCC(C)(NCC(=O)Nc1nc(C)cs1)c1nc(C)cs1 (stereo unspecified),12.2
8,Cc1[nH]ncc1C(C)NCc1ccc(F)cc1 (stereo unspecified),63.7
9,Cc1csc(CN2CCC[C@]3(C[C@H](Oc4ccccn4)CO3)C2)n1,35.1
10,CC(C)n1ccc(C(=O)NCC(O)c2c(Cl)cccc2Cl)n1 (stereo unspecified),24.3
11,CCN(CC)Cc1ccc(C(=O)NC2CCc3cc(Br)ccc32)o1 (stereo unspecified),36.7
12,c1ccc(OCCSC2=NCCN2)cc1,35
13,Cc1nnc(CN2C[C@H](NC(=O)CC3CCCC3)[C@@H](C3CC3)C2)s1,64.7
14,CCc1cccc(CC(=O)NC2CCN(C(=O)NC(C)(C)C)CC2)c1,12.6
15,Cc1oncc1C(=O)NCc1ccnc(OCC(F)(F)F)c1,-6.15
16,CCCN(Cc1cccnc1)C1CC(C)(C)NC(C)(C)C1,10
17,Cc1nnc(SCCCNc2cc(C3CC3)ncn2)s1,58.8
18,CN1C[C@H](NC(=O)c2cscn2)[C@@H]2OCCC[C@@H]21,35.8
19,CC(C)c1cccc(S(=O)(=O)NCCCN2CCC(O)CC2)c1,62.3
20,COc1ccc(N2CCN(C(=O)C3[C@H]4CNC[C@@H]34)CC2(C)C)cc1 (stereo partly specified),35.3
21,CCc1ncc2c(n1)CN(C(=O)c1c(C)[nH]c3c1C(=O)CCC3)C2,61
22,O=C1[C@H]2CN(c3ncc(F)cn3)C[C@H]2CN1CC1CC1,42.6
23,CN(C)c1cnn(CC(=O)N2CCN(c3ccccc3)CC2)c(=O)c1,53.7
24,COc1ccc(CNCc2ccc(N3CCCCC3)nc2)cc1OC,52.7
25,COc1ccccc1CN(C)C(=O)CN1C(=O)OC[C@@H]1c1ccccc1,28.5
26,Cc1cc(C)nc(N2CCC(C(=O)Nc3n[nH]c(C(C)C)n3)CC2)n1,24.7

row,Compound,INHIBITION [%]
1,Cc1ncccc1CNc1ccc(OCCO)nc1,-89.9
2,Cc1nc(CN2C[C@@H]3CN(c4ncc(F)cn4)C[C@@H]3C2=O)cs1,5.63
3,Cc1nc(C)n(CCNC(=O)C2(C)CC(c3ccccc3)=NO2)n1 (stereo unspecified),23
4,c1csc(-c2nc(CN3CCCCC3Cn3cccn3)co2)c1 (stereo unspecified),11.5
5,O=C(Nc1cccnc1)NC1(c2cccc(F)c2)CC1,-2.39
6,Cc1cc(N(C)C)nc(C2COCCN2Cc2nccn2C)n1 (stereo unspecified),20.6
7,Cc1ccc(-c2cc(C(=O)NCCCc3csc(N)n3)[nH]n2)s1,56.5
8,CC(C)Nc1nc2c(cc1C(=O)NCC1CC1)CCN(CC1CC1)CC2,71.4
9,COc1ccc(C(C)Nc2nc3c(C)nn(C)c3c(=O)n2C)cc1 (stereo unspecified),-45.2
10,CN(C)C(=O)[C@H]1CCS(=O)(=O)[C@@H]2CN(c3ncccn3)C[C@H]12,61.1
11,CC(C)COC1CCN(C(=O)c2cc3ccccc3c(=O)[nH]2)CC1,-1.55
12,Cc1nn(C)c(N2CCOCC2)c1CNCc1ccc(CO)c(F)c1,-35.7
13,CCc1c(C)nc2n(c1=O)CC(C(=O)Nc1ccccc1C)CS2 (stereo unspecified),42.4
14,O=C(Nc1cnc2n1CCCC2)C1CCNCC1,18.7
15,O=C(O)C1(Cc2cc(-c3ccccc3F)no2)CCOCC1,21.9
16,Cc1noc(C2CCC3(CCN(C(=O)c4ncccn4)CC3)O2)n1 (stereo unspecified),-14.2
17,Cc1cncc(C(=O)N2CCCC(O)(CN3CCCC3)C2)c1 (stereo unspecified),4.13
18,COC(C(=O)N1CCCN(Cc2cscn2)CC1)c1ccccc1 (stereo unspecified),54.3
19,COCCN1CCc2cc(C(=O)NCC3CC3)c(NC(C)C)nc2CC1,51.6
20,O=C(N[C@@H]1CN[C@H]2CCCO[C@H]21)c1cnccn1,52
21,CCn1nc(CC(C)C)cc1C(=O)NCC(F)(F)F,15.4
22,CCC(O)CN1CCN(C(=O)Cc2ccccc2Cl)CC1 (stereo unspecified),18.625
23,O=C(Nc1ccccc1)N1CCC(n2cc3[nH]cccc-3c2=O)CC1,32
24,COC1CCCOC12CCN(C(=O)c1ccc3[nH]nnc3c1)CC2 (stereo unspecified),-29.9
25,Cc1ccc(NC2CCN(C(=O)CCn3nc(C)cc3C)CC2)nn1,15.4
26,Cc1cc(C)n(CC(=O)N2CCC(c3cc4cccnc4[nH]3)CC2)n1,1.62

row,Compound,INHIBITION [%]
1,O=C(C1CCCC1)N1C[C@@H]2CCN(c3cccnc3)C[C@@H]2C1,54.4
2,Cc1csc(N2CCCN(C3Cc4ccccc4C3)CC2)n1,73.9
3,CNc1cc(C)nc(-c2cc(NCCO)nc3[nH]ccc23)n1,-28.4
4,COc1ccccc1-c1csc(NC(=O)N2CCN(C)CC2C)n1 (stereo unspecified),-9.08
5,Cc1cnn(CC2CCCN2Cc2c(C)noc2C)c1 (stereo unspecified),5.983
6,CN(C)C(=O)[C@@H]1CCO[C@@H]2CCN(CCc3ccccc3)C[C@@H]21,28.5
7,O=C(CSC1CCc2ccccc2NC1=O)Nc1ccc(CCO)cc1 (stereo unspecified),-10.8
8,Cc1nc2ccc(C(=O)N(CCC#N)CCC#N)cc2nc1C,-37.4
9,CCOC1CCN(C(=O)NCc2cccc(-n3cccn3)c2)CC1,1.98
10,CCc1noc(CN2CCN(C(=O)N(CC)CC)CC2)n1,-7.31
11,CC(C)c1noc(-c2ccc(NCC3CCCOC3)nc2)n1 (stereo unspecified),-118
12,O=C(CC1CC1)NCc1cn2c(n1)CN(CC1CC1)CC2,9.67
13,COc1ccc(S(=O)(=O)NC(=O)COC2CCCC2)cc1,-0.96
14,COc1cc(N2C[C@H]3CN(CC(=O)N(C)C)C(=O)[C@H]3C2)ncn1,42.3
15,CCN1CC(COC(=O)c2cccc(Br)c2)CC1=O (stereo unspecified),16.8
16,CC1(C)CN(C(=O)CC2CCS(=O)(=O)CC2)C[C@]1(C)O,34.4
17,COCCN1CCc2c(CNC(=O)c3nccn3C)cncc2C1,43.9
18,CNC(=O)N1CCCCC1CCNS(C)(=O)=O (stereo unspecified),-2.48
19,Cc1cc(C(=O)N2CCCC(c3nncn3C)C2)no1 (stereo unspecified),36.5
20,CNC(=O)[C@@H]1[C@H]2CN(Cc3ccoc3)CCN2C[C@H]1c1ccccc1,9.36
21,CN(C)CCNC(=O)c1ccn(-c2ccc3ccccn23)n1,13.6
22,COc1cc(OC)cc(C2SCC(=O)Nc3ccsc32)c1 (stereo unspecified),3.68
23,CC(C)CC(=O)NS(=O)(=O)c1ccc(C#N)cc1C(F)(F)F,2.3
24,CC(C)n1cnnc1CN(C)C(=O)c1ccccc1-n1cncn1,31.7

# From ChEMBL document CHEMBL4513216, “Probing the Open Global Health Chemical Diversity Library for Multistage-Active Starting Points for Next-Generation Antimalarials” (ACS Infect Dis, 2020)
